Screening results (PubChem BioAssay)
Rows were chosen to be rich in hits. Some 8% of all compounds tested hit in one or more screens of this group.
Gal4-VP16 FLuc – Gal4-VP16 reporter inhibition counter-screen. Potency, µM (highest dose often 53.6 µM), actives largely listed as inhibitors. actives 3.5% (n = 310,000). Drosophila S2 Gal4-VP16 UAS-luciferase, luminescence, 20 h;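 note: Gal4-VP16 expression switched on by copper sulfate through the metallothionein promoter; nearly all actives have a fitted effect of over 50% in size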
RORgamma inh – blocks mouse ROR gamma transcriptional activity. actives 5.4% (n = 310,000). Drosophila S2 Gal4-RORgamma UAS-luciferase reporter, 20 h. AID 2551. Potency, µM (doses to about 53.6 µM), usual class: inhibitors; note: nearly all actives have a fitted effect of over 60% in size
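Stably transfected Drosophila Schneider cells are the test system, with ROR gamma fused to Gal4 and luciferase under UAS control; luminescence is read after 20 hr of 700 uM copper sulfate induction at ambient temperature.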
Coupling enz – counter-screen for Giardia aldolase inhibitors: coupling enzyme system; coupling enzyme system counterscreen, AmpLite Red fluorescence; activity change, negative = inhibition, % at 58.2 µM, hits read low; actives 0.67% (n = 290,000); AID 2472; in the data active = activity change below about -30%
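Counterscreen lacking aldolase: glyceraldehyde-3-phosphate coupling-enzyme reagent preincubated 10 min at RT with compound (at 57.5 uM final), then substrate/coupling system with AmpLite Red added; fluorescence read at 525/598 nm after 20 min RT.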
TSHR antag – antagonists of human thyroid stimulating hormone receptor. P16473. TSHR-expressing cells, TSH-stimulated cAMP HTRF, 2 h; active compounds read low. activity change, negative = inhibition, % at 11.5 µM. actives 0.2% (n = 330,000). AID 504810;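 active = activity change below a set negative limit, meaning inhibition stronger than a set level, cut at about -70% in these data; inconclusive = activity change between two set negative limits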
Target sequence (P16473 whole entry, looked up): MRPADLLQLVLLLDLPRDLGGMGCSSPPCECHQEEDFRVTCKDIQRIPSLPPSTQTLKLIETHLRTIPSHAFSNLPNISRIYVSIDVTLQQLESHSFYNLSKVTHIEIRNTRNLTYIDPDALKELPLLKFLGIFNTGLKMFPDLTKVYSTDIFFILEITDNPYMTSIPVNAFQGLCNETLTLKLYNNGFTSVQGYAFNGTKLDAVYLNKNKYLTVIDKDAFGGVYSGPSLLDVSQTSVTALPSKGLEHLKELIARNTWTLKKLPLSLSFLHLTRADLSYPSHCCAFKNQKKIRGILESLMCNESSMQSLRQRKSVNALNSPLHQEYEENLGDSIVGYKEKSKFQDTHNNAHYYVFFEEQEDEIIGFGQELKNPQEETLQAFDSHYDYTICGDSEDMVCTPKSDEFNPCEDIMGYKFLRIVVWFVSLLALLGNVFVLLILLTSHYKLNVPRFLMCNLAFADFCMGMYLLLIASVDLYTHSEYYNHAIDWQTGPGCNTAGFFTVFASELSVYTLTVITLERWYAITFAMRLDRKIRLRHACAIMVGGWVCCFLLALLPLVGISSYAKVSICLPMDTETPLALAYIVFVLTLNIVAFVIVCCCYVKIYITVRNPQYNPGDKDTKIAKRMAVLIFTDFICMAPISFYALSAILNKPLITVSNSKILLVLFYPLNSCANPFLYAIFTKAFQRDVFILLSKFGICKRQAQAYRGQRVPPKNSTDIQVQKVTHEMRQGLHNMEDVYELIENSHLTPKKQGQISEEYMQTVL
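Freshly harvested TSHR cells receive pin-tooled compound, then EC80 TSH at 4nM final. After 2 hours at 37 deg C, antibody in lysis buffer and cAMP-d2 are added; 30 minutes at ambient temperature precede the HTRF read.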
ELG1 DNA repair – inhibitors of ELG1-dependent DNA repair in HEK293T cells; HEK293T ELG1-luciferase reporter, luminescence, 16 h; DNA damage induced by 5-fluorouridine; Potency, µM (titrated, usually from 46.1 µM), usual class: inhibitors; actives 2.3% (n = 330,000); note: nearly all actives have a fitted effect of over 55% in size
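Overnight (16 hr) co-exposure of 2,000 cells/well to 5-fluorouridine and compound at 37 °C preceded detection. Luciferase was quantified via ONE-Glo luminescence; loss of signal denotes inhibition.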
Numbers stand for hits; 0 = inactive; ? = inconclusive; - = not tested or not shown; [ ] = another dose, or the depositor's remark. Unless noted, calls come from the whole dose curve; as a rule, active = well fitted curve in the direction sought with a large enough effect; inconclusive = small, poorly fitted or top-dose-only effect, or another doubt; inactive = no such curve, though single readings can be large; an effect the other way counts as inactive or inconclusive.

SMILES	Gal4-VP16 FLuc	RORgamma inh	Coupling enz	TSHR antag	ELG1 DNA repair
Cc1c(C(=O)N2CCc3ccccc3C2)sc2nc(-c3ccccc3)cn12	-	0[0.365 µM]	0	0	20.6µM
Cc1cccc(C(=O)N2CCN(S(=O)(=O)N3CCCCCC3)CC2)c1	0	0	0	0	0
CCOC(=O)CCN1C(=O)[C@H]2[C@H]3[C@H](O)[C@H](O)C/C(=N/OC/C=C(\C)CCC=C(C)C)[C@@H]3CC[C@@H]2C1=O	0[10 µM]	0[10 µM]	0	-	-
O=c1[nH]c(C2CCN(S(=O)(=O)c3ccccc3F)CC2)nc2c1nnn2Cc1ccc(OC(F)(F)F)cc1	0	0	0	0	18µM
Cc1ccc(C(=O)NC(=S)NCc2ccccc2)cc1	12.6µM	10µM	0	0	0
COc1cc2cc(CN(CCc3ccccc3C)C(=S)NCCCN(C)C)c(=O)[nH]c2cc1OC	?	0	0	0	0
O=C(Cn1cnc2ccccc2c1=O)N1CCN(S(=O)(=O)c2ccc(F)cc2)CC1	-	-	-	0	0
N#C/C(=C(/O)COC(=O)CCc1ccc(S(=O)(=O)N2CCOCC2)cc1)c1nc2ccccc2[nH]1	20µM	8.9µM	0	0	0
COc1ccccc1CNC(=O)CS(=O)(=O)Cc1ccccc1	0	0	-	0	0
Cc1ccc(NC(=S)Nc2nc(CC(=O)Nc3ccccc3)cs2)cc1	5.6µM	1.4µM	0	0	?
Cc1ccccc1OCCCc1c(C)n[nH]c1C	0	7.08µM	0	0	?
CCC(=O)NC(c1cccs1)c1cc([N+](=O)[O-])c2cccnc2c1O (stereo not drawn)	5µM	3.2µM	0	0	0
COc1ccc(CCNC(=O)c2ccc3c(c2)OCCO3)cc1	0	0	0	0	?
COC(=O)[C@H](CCSC)NC(=O)Cn1cnc2c(SC)nc(N)nc21	-	-	-	0	0
COc1ccc(OC)c(Nc2nc(-c3sc(NC(=O)C(C)(C)C)nc3C)cs2)c1	11µM	?	0	0	?
Cn1c(/C=N/c2nc3ccccc3[nH]2)nc2ccccc21	?	17.8µM	0	0	0
CN(C)[C@H]1C(=O)C(C(=O)NCN2CCCC2)=C(O)[C@]2(O)C(=O)C3=C(O)c4c(O)cccc4[C@](C)(O)[C@H]3C[C@H]12	0	0[10 µM]	-	-	-
Cc1cc(-c2nnc(SCC(=O)Nc3ccc(F)cc3F)n2N)n[nH]1	0	0	0	0	0
COc1cnc(-c2ccccn2)nc1Oc1ccc(Cl)c2ccccc12	7.94µM	1.26µM	0	0	?
O=C(Nc1ncccc1O)c1cccc(S(=O)(=O)N2CCc3ccccc32)c1	?	?	0	0	0
Cn1cccc1C(=O)N1CCC2(CCCN(c3ncccn3)C2)CC1	0	0	0	-	-
NNC(=O)COc1cccc(C(F)(F)F)c1	0	8.91µM	0	0	0
CC(C)Oc1cccc(C(=O)Nc2ncn[nH]2)c1	?	16µM	0	0	?
Cn1c(CNC(=O)C(Cc2ccccc2)NC(=O)c2cccc(F)c2)cc(=O)n(C)c1=O (stereo not drawn)	0	0	0	0	0
Oc1ccc(/C=C/c2ccc3cccc(O)c3n2)cc1Br	18µM	3.2µM	0	0	?
